Screening data (PubChem BioAssay)
The list is not random: actives were taken first. Their share in the collection is about 21%.
RORg inh: blocks mouse ROR gamma transcriptional activity | P51450 | Drosophila S2 Gal4-RORgamma UAS-luciferase reporter, 20 h | Potency, µM (doses to about 53.6 µM), actives largely listed as inhibitors | hit rate 5.4% among 310,000 | AID 2551; note: nearly all actives have a fitted effect of over 60% in size
Target sequence (P51450 whole entry, looked up, the tested form may be a part): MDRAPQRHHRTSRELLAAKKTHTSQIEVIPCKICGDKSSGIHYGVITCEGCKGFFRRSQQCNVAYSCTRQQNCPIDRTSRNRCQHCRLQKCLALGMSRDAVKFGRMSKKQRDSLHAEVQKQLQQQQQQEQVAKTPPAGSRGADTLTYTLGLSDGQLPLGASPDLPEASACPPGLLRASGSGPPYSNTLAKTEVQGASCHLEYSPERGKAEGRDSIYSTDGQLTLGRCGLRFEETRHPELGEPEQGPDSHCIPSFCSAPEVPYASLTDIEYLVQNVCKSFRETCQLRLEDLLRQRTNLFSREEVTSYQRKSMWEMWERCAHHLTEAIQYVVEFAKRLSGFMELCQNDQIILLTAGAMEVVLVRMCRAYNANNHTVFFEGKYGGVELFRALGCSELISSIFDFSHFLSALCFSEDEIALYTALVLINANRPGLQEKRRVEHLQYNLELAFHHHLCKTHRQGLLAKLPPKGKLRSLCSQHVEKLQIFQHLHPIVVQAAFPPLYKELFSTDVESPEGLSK
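Luminescence from a UAS-regulated Photinus luciferase reporter in stably transfected Drosophila Schneider cells is measured; decreased signal marks ROR gamma inhibition. Fusion expression is induced by 700 uM copper sulfate for 20 hr.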
IL1B secr inh: blocks inflammasome-driven IL-1 beta release. hit rate 4.7% among 360,000. THP-1 LPS/ATP IL-1B secretion, AlphaLISA, 16 h; active compounds read low. activity change, % at 57.5 µM; in the data active = activity change below about -50%; inconclusive = mostly about -30% to -49%
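Secreted IL-1B measured by AlphaLISA bead assay after 16 h compound exposure of THP-1 cells; compounds (final up to 57.5 uM) added 1 h before LPS (250 ng/mL) and ATP (1.25 mM) stimulation; lower signal means less secretion.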
VP16 counter: inhibits Gal4-VP16 luciferase reporter, ROR gamma counter-screen | hit rate 3.5% among 310,000 | Potency, µM (titrated, usually from 53.6 µM), usual class: inhibitors | Drosophila S2 Gal4-VP16 UAS-luciferase, luminescence, 20 h;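 note: Gal4-VP16 expression switched on by copper sulfate through the metallothionein promoter; nearly all actives have a fitted effect of over 50% in size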
TDP1 cell noCPT: qHTS for Inhibitors of human tyrosyl-DNA phosphodiesterase 1 (TDP1): qHTS in cells in absence of CPT; DT40 Tdp1-/- hTDP1 cells, no CPT, ATP luminescence, 48 h; hit rate 15% among 420,000; AID 686978, 2013; Potency, µM (doses to about 46.2 µM), actives largely listed as inhibitors; note: nearly all actives have a fitted effect of over 55% in size
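Seeded 400 DT40-hTDP1 cells/well (vehicle DMSO, no 20 nM CPT); pinned compounds; ≥48 hr at 37 °C; CellTiter-Glo luminescence as viability measure.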
ELG1 repair inh: inhibitors of ELG1-dependent DNA repair in HEK293T cells. HEK293T ELG1-luciferase reporter, luminescence, 16 h; DNA damage induced by 5-fluorouridine. Potency, µM (top dose mostly 46.1 µM), most hits filed as inhibitors. hit rate 2.3% among 330,000. AID 504467; note: nearly all actives have a fitted effect of over 55% in size
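Reporter activity after DNA damage by 5-fluorouridine is monitored. Compound-treated cells incubate 16 hr at 37 °C, then ONE-Glo is added for 30 min before luminescence reading.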
TDP1 cell CPT: DT40-hTDP1 cell growth loss with CPT. hit rate 12% among 420,000. Potency, µM (highest dose often 46.2 µM), hits mostly inhibitors. AID 686979. chicken DT40 Tdp1-/-;hTDP1 cells + 20 nM CPT, ATP luminescence, 48 h; note: nearly all actives have a fitted effect of over 55% in size
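Cell growth measured by CellTiter-Glo luminescence after a minimum 48 h, 37 C compound exposure with 20 nM CPT in Tdp1-knockout DT40 cells stably expressing hTDP1, seeded 400/well; qHTS titration format.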
Numbers stand for hits; [ ] = dose if it differs, or a comment. Unless noted, calls come from the whole dose curve; as a rule, active = well fitted curve in the direction sought with a large enough effect; inconclusive = small, poorly fitted or top-dose-only effect, or another doubt; inactive = no such curve, though single readings can be large; an effect the other way counts as inactive or inconclusive.

Screening CC(C)(C)c1ccccc1NC(=O)Nc1nc(C(N)Cc2ccc(F)cc2)cs1 (stereo not drawn) returned IL1B secr inh -53.3, TDP1 cell noCPT 20.6µM and TDP1 cell CPT inconclusive.
For Oc1cc2c(c(Cl)c1O)CCNC[C@H]2c1ccccc1 the results were RORg inh inactive, VP16 counter inactive, TDP1 cell noCPT 17µM and TDP1 cell CPT 12µM.
Screening Cc1ccc(S(=O)(=O)NNC2=NS(=O)(=O)c3ccccc32)c(C)c1 returned RORg inh 10µM, IL1B secr inh inactive, VP16 counter inactive, TDP1 cell noCPT inactive, ELG1 repair inh inactive and TDP1 cell CPT inactive.
For CC(C(=O)NCc1cccs1)N1CCN(S(=O)(=O)c2ccc3c(c2)OCCCO3)CC1 (stereo not drawn) the results were IL1B secr inh inactive, TDP1 cell noCPT inconclusive, ELG1 repair inh inactive and TDP1 cell CPT inconclusive.
Screening CC1(C(=O)NS(=O)(=O)c2cccc(OC(F)F)c2)CCN1C(=O)CCc1cccs1 (stereo not drawn) returned IL1B secr inh inactive, TDP1 cell noCPT inactive and TDP1 cell CPT inactive.
Screening O=C(Nc1ccc(F)cc1F)c1ccc(CN2CC(=O)N3CCCCC3C2=O)cc1 (stereo not drawn) returned TDP1 cell noCPT inactive and TDP1 cell CPT inconclusive.
`CCOC(=O)c1c(C)c(C(=O)NCc2ccc(OC)cc2)c(C)n1CC` gave TDP1 cell noCPT inconclusive and TDP1 cell CPT inactive.
`CC(C)(C)c1ccc(C2CC2C(=O)N/N=C\c2ccc[nH]2)cc1` (stereo not drawn) gave RORg inh 10µM, IL1B secr inh -61, VP16 counter 6.3µM, TDP1 cell noCPT inconclusive, ELG1 repair inh inconclusive and TDP1 cell CPT inconclusive.
`Cc1c(NS(=O)(=O)c2cccc(C(=O)NCc3cccc(Cl)c3)c2)c(=O)n(-c2ccccc2)n1C` gave IL1B secr inh inactive, TDP1 cell noCPT inactive and TDP1 cell CPT inactive.
Screening S=C(NCCc1ccccc1)N/N=C/c1ccc(Cl)cc1 returned RORg inh inconclusive, IL1B secr inh inactive, VP16 counter inconclusive, TDP1 cell noCPT inconclusive, ELG1 repair inh inactive and TDP1 cell CPT inconclusive.
For COc1ccc(C(=O)CCc2ccccc2)cc1 the results were RORg inh inactive, IL1B secr inh -52, VP16 counter inactive, TDP1 cell noCPT inactive, ELG1 repair inh inconclusive and TDP1 cell CPT inactive.
CC(C)(C)OC(=O)N1CC23CC(c4ccc(F)cc4)C(CC2S1(=O)=O)O3 (stereo not drawn) was read as RORg inh inactive and VP16 counter inactive.
O=C(c1cc2sccc2n1Cc1ccc(F)cc1)N1CCN(c2nc3ccccc3s2)CC1 was read as RORg inh inconclusive, IL1B secr inh inactive, VP16 counter 11.2µM, TDP1 cell noCPT 20.6µM, ELG1 repair inh inconclusive and TDP1 cell CPT 13µM.
COc1ccc(NC(=O)Cn2c(=O)oc3cc(S(=O)(=O)NC4CCCC4)ccc32)cc1OC was read as TDP1 cell noCPT 20.6µM and TDP1 cell CPT inconclusive.
`CCOc1ccc(-c2cn3nc(CC(C)C)sc3n2)cc1` gave TDP1 cell noCPT inconclusive and TDP1 cell CPT inactive.
O=C(Cn1c(=O)nc(-c2ccccc2)c2ccccc21)NCCc1ccccc1 was read as TDP1 cell noCPT inactive and TDP1 cell CPT inactive.
Cc1cc(C)nc(Oc2ccc(Br)cc2)n1 was read as RORg inh inactive, IL1B secr inh inactive, VP16 counter inactive, TDP1 cell noCPT inactive, ELG1 repair inh inactive and TDP1 cell CPT inactive.
For CCN1CCc2nc3sc(C(=O)c4ccc(F)cc4)c(N)c3cc2C1 the results were TDP1 cell noCPT 23.1µM and TDP1 cell CPT inconclusive.
Cc1ccc(-c2cc(C(=O)N/N=C/c3c[nH]c4ccccc34)[nH]n2)cc1 was read as RORg inh inactive, IL1B secr inh inactive, VP16 counter inconclusive, TDP1 cell noCPT 2.59µM, ELG1 repair inh inactive and TDP1 cell CPT 2.31µM.
For Cc1ccc(-c2nc(=S)c3c(n2Cc2ccco2)CCCC3)cc1 the results were RORg inh inactive, IL1B secr inh inactive, VP16 counter inactive, TDP1 cell noCPT inconclusive, ELG1 repair inh inactive and TDP1 cell CPT inconclusive.
For Cc1ccccc1Nc1nnc(-c2ccc(C)c(S(=O)(=O)NCC3CCCO3)c2)c2ccccc12 (stereo not drawn) the results were TDP1 cell noCPT 13µM and TDP1 cell CPT inconclusive.
`COc1ccccc1OCC(=O)NCCc1nc2ccccc2[nH]1` gave RORg inh inactive, IL1B secr inh inactive, VP16 counter inactive, TDP1 cell noCPT inconclusive, ELG1 repair inh inactive and TDP1 cell CPT inactive.
`CCCCC(=O)N1CCN(c2nc3c(C)c(C)ccc3s2)CC1` gave TDP1 cell noCPT 18µM and TDP1 cell CPT inconclusive.
Screening O=C(C1CC(=O)N(c2ccc3c(c2)OCCO3)C1)N1CCN(S(=O)(=O)c2ccccc2F)CC1 (stereo not drawn) returned IL1B secr inh inactive, TDP1 cell noCPT inconclusive and TDP1 cell CPT inconclusive.
For CSc1ccc(/C=C/C(=O)N2CCN(c3ccccn3)CC2)cc1 the results were RORg inh 12.6µM, IL1B secr inh inactive, VP16 counter inactive, TDP1 cell noCPT inactive, ELG1 repair inh inactive and TDP1 cell CPT inactive.
For Cc1ccc(NC(=O)c2ccccc2OCC(=O)Nc2ccccc2F)cc1S(=O)(=O)N(C)C the results were IL1B secr inh inactive, TDP1 cell noCPT 21µM, ELG1 repair inh inconclusive and TDP1 cell CPT 16µM.
O=C(C=Cc1ccccc1)CC(c1ccccc1)N1CCOCC1 (stereo not drawn) was read as IL1B secr inh -98, TDP1 cell noCPT 3.3µM and TDP1 cell CPT 4.1µM.
For Oc1ccc(Br)cc1-c1cc(-c2ccccc2)n[nH]1 the results were RORg inh 1.3µM, IL1B secr inh inactive, VP16 counter inconclusive, TDP1 cell noCPT inconclusive, ELG1 repair inh inactive and TDP1 cell CPT inconclusive.
CN(Cc1ccccc1)C(=O)C(=O)c1ccccc1 was read as IL1B secr inh inactive, TDP1 cell noCPT inactive and TDP1 cell CPT inactive.
